According to PubChem BioAssay (NCATS):
Several values for one entry are separate records, joined by “and”; a condition that tells them apart may be missing. Equal values may be shown once. Results filed as inconclusive are left out. Activity calls are given as the source filed them. Unless noted, calls come from the whole dose curve; as a rule, active = well fitted inhibition curve with a large enough effect; inconclusive = small, poorly fitted or top-dose-only effect; inactive = flat fitted curve, though single readings scatter.

Tests used:
[1] = Drug repurposing screens with cells derived from glioblastoma tumor samples (AID 1345199); details: GBM patient neurospheres viability, ATP luminescence, 48 h; note: % is set by controls: 0 for no effect and ±100 for the full control effect; nearly all actives have a fitted effect of over 40% in size
Outline: (§1)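 Four patient lines of CD133+ GBM neurospheres were screened at several concentrations; hits were retested in those lines plus three slower-growing GBM lines, using 48-hour treatment and ATP-based viability.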

astro = control astrocytes; assay: as above; details: viability, ATP luminescence, 48 h; series mostly up to 45.9 µM
Outline: as §1

[2] = molecular target: Nuclear receptor subfamily 1 group I member 2 (Rattus norvegicus) (UniProt Q9R1A7); assay: qHTS assay for small molecule activators of the rat pregnane X receptor (rPXR) signaling pathway (AID 651751; call rule not given here; note: 0% is about no effect); details: rPXR reporter cells, luciferase (One-Glo), 24 h
Chain of Nuclear receptor subfamily 1 group I member 2 (Rattus norvegicus) (Q9R1A7 whole entry, looked up): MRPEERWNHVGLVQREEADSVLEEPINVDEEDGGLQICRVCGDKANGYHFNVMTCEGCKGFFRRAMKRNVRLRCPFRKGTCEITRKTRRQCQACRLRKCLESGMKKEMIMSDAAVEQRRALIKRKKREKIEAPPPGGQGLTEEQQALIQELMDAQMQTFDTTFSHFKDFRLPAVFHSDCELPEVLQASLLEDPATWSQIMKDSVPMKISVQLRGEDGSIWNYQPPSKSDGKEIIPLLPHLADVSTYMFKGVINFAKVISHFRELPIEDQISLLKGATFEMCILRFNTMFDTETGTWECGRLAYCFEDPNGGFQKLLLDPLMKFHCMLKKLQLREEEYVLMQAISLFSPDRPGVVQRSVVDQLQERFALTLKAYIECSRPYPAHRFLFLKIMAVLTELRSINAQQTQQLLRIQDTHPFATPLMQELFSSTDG

[3] = qHTS assay for small molecule activators of the human pregnane X receptor (PXR) signaling pathway (AID 720659; call rule not given here; note: 0% is about no effect); details: DPX-2 HepG2 CYP3A4-luciferase, 24 h; series mostly up to 92.3 µM
[4] = at 45.9 µM (top of the series), tumour line B
[5] = at 45.9 µM (top of the series), tumour line D
[6] = at 46 µM (top of the series), tumour line A
[7] = at 46.1 µM (top of the series), tumour line C
[8] = at 20 µM (top of the series), tumour line C
[9] = at 21.2 µM (top of the series), tumour line B
[10] = at 21.2 µM (top of the series), tumour line D

CCc1cn([C@H]2C[C@H](O)[C@@H](CO)O2)c(=O)[nH]c1=O
inactive: activity, negative = cell killing [1, 4] -28.6% | activity, negative = cell killing [1, 5] -5.04% | activity, negative = cell killing [1, 6] -8.93% | Potency (astro)

Cc1cc(=O)c(C(=O)N[C@@H](C(=O)N[C@@H]2C(=O)N3C(C(=O)O)=C(CSc4nnnn4C)CS[C@H]23)c2ccc(O)cc2)c[nH]1
inactive: activity, negative = cell killing [1, 4] -7.34% | activity, negative = cell killing [1, 5] 13% | activity, negative = cell killing [1, 7] -6.97% | Potency (astro)

Cc1cc(C)c(NC(=O)C[C@H](CC(=O)O)c2cccc3ccccc23)c(C(=O)N2CCC3(CCCC3)CC2)c1
inactive: activity, negative = cell killing [1, 4] -14% | activity, negative = cell killing [1, 5] 2.34% | activity, negative = cell killing [1, 7] -29.7% | Potency (astro)

CCCCC/C=C\CCC(=O)N[C@H]1[C@H](Oc2c3cc4cc2Oc2ccc(cc2Cl)[C@@H](O[C@@H]2O[C@H](CO)[C@@H](O)[C@H](O)[C@H]2NC(C)=O)[C@@H]2NC(=O)[C@H](NC(=O)[C@@H]4NC(=O)[C@H]4NC(=O)[C@@H](Cc5ccc(c(Cl)c5)O3)NC(=O)[C@H](N)c3ccc(O)c(c3)Oc3cc(O)cc4c3)c3ccc(O)c(c3)-c3c(O[C@H]4O[C@H](CO)[C@@H](O)[C@H](O)[C@@H]4O)cc(O)cc3[C@@H](C(=O)O)NC2=O)O[C@H](CO)[C@@H](O)[C@@H]1O
inactive: activity, negative = cell killing [1, 8] -16.8% | activity, negative = cell killing [1, 9] -7.38% | activity, negative = cell killing [1, 10] -14.2% | Potency (astro)

O=C(/C=C/c1cccc(F)c1)NC1CC1
inactive: activity, negative = cell killing [1, 4] -18.1% | activity, negative = cell killing [1, 5] -4.02% | activity, negative = cell killing [1, 7] -17.9% | Potency (astro)

O=C[C@H](O)[C@@H](O)[C@@H](O)[C@H](O)CO
inactive: activity, negative = cell killing [1, 4] -11.6% | activity, negative = cell killing [1, 5] 0.16% | activity, negative = cell killing [1, 7] 10.2% | Potency (astro)

CC1CCC(NC(=O)N(CCCl)N=O)CC1 (stereo not given)
inactive: activity, negative = cell killing [1, 4] -5.97% | activity, negative = cell killing [1, 5] 0.785% | activity, negative = cell killing [1, 7] -19.7% | Potency (astro)

NCCO/C=C/[C@H](N)C(=O)O
inactive: activity, negative = cell killing [1, 4] -6.64% | activity, negative = cell killing [1, 5] 5.28% | activity, negative = cell killing [1, 7] 26.3% | Potency (astro) | max response [2] -1.31%

Cc1ccccn1
inactive: activity, negative = cell killing [1, 4] -10.1% | activity, negative = cell killing [1, 7] -22.4% | Potency (astro)

CC(C)(C)C(=O)OCC(=O)[C@H]1CC[C@H]2[C@@H]3CCC4=CC(=O)CC[C@]4(C)[C@H]3CC[C@]12C
inactive: activity, negative = cell killing [1, 4] -7.01% | activity, negative = cell killing [1, 5] -7.34% | activity, negative = cell killing [1, 7] 0.589% | Potency (astro)

C=CC[N@@+]12CC[C@@]34c5ccccc5N5/C=C6/[C@H]7C[C@H]8[C@@]9(CC[N@@+]8(CC=C)C/C7=C/CO)c7ccccc7N(/C=C(/[C@@H](C[C@@H]31)/C(=C\CO)C2)[C@H]54)[C@@H]69
inactive: activity, negative = cell killing [1, 8] -3.52% | activity, negative = cell killing [1, 9] -8.94% | activity, negative = cell killing [1, 10] 3.96% | Potency (astro)

FC(F)(F)C(F)(F)C(F)(F)C(F)(F)C(F)(F)C(F)(F)F
inactive: activity, negative = cell killing [1, 4] -7.96% | activity, negative = cell killing [1, 5] -23% | activity, negative = cell killing [1, 7] -26.4% | Potency (astro)

ClC(Cl)Cl
inactive: activity, negative = cell killing [1, 4] 0.236% | activity, negative = cell killing [1, 5] -13.8% | activity, negative = cell killing [1, 7] -5.54% | Potency (astro) | max response [2] -6.93% | outcome [3]

NC(=O)c1cc[n+](CC2=C(C(=O)O)N3C(=O)[C@@H](NC(=O)C(c4ccccc4)S(=O)(=O)[O-])[C@H]3SC2)cc1 (stereo not given in full)
inactive: activity, negative = cell killing [1, 8] 7.27% | activity, negative = cell killing [1, 9] -0.0366% | activity, negative = cell killing [1, 10] -7.97% | Potency (astro)

OC[C@H]1O[C@@H]2O[C@H]3[C@H](O)[C@@H](O)[C@@H](O[C@H]4[C@H](O)[C@@H](O)[C@@H](O[C@H]5[C@H](O)[C@@H](O)[C@@H](O[C@H]6[C@H](O)[C@@H](O)[C@@H](O[C@H]7[C@H](O)[C@@H](O)[C@@H](O[C@H]1[C@H](O)[C@H]2O)O[C@@H]7CO)O[C@@H]6CO)O[C@@H]5CO)O[C@@H]4CO)O[C@@H]3CO
inactive: activity, negative = cell killing [1, 4] -13.8% | activity, negative = cell killing [1, 5] -5.74% | activity, negative = cell killing [1, 7] -2.87% | Potency (astro) | max response [2] 1.3% and 2.85% | outcome [3]

Oc1cccc(O)c1O
inactive: activity, negative = cell killing [1, 4] -15.1% | activity, negative = cell killing [1, 5] 2.75% | activity, negative = cell killing [1, 7] 15.2% | max response [2] -3.92% | outcome [3]

CC(C)(COP(=O)(O)OP(=O)(O)OC[C@H]1O[C@@H](n2cnc3c(N)ncnc32)[C@H](O)[C@@H]1OP(=O)(O)O)C(O)C(=O)NCCC(=O)NCCS (stereo not given in full)
inactive: activity, negative = cell killing [1, 4] -4.74% | activity, negative = cell killing [1, 5] -6.02% | activity, negative = cell killing [1, 6] -28.8% | Potency (astro)

CCOc1ccc(S(=O)(=O)O)c2cccnc12
inactive: activity, negative = cell killing [1, 4] -12% | activity, negative = cell killing [1, 5] -2.86% | activity, negative = cell killing [1, 7] -26.7% | Potency (astro)

CS(=O)(=O)c1ccc([C@@H](O)[C@@H](COC(=O)CN)NC(=O)C(Cl)Cl)cc1
inactive: activity, negative = cell killing [1, 4] -20.1% | activity, negative = cell killing [1, 7] -21.6% | Potency (astro)

Oc1cc(O)cc(O)c1
inactive: activity, negative = cell killing [1, 4] -4.88% | activity, negative = cell killing [1, 5] -12.8% | activity, negative = cell killing [1, 7] -10.5% | Potency (astro)

CO[C@@H]1[C@H](OC(=O)/C=C/C=C/C=C/C=C/C(=O)O)CC[C@]2(CO2)[C@H]1[C@@]1(C)O[C@@H]1CC=C(C)C
inactive: activity, negative = cell killing [1, 4] 2.14% | activity, negative = cell killing [1, 5] -9.21% | activity, negative = cell killing [1, 7] 4.82% | Potency (astro) | max response [2] -5.29% | outcome [3]

C=CC(C)(O)CC/C=C(\C)CCC=C(C)C (stereo not given)
inactive: activity, negative = cell killing [1, 4] -7.36% | activity, negative = cell killing [1, 5] -9.56% | activity, negative = cell killing [1, 6] -15.8% | Potency (astro) | max response [2] 14.8%
